Measured values: PubChem BioAssay AID1159580 (chemical genetic matrix, 2015)
Hit rate of the full screen: of about 5,500 compounds, about 2,000 (36%) were called active. Roughly 18% stayed inconclusive and do not appear here. No stated cut-off is given here; in the data, active means normalized growth mostly below about 0.91 (no sharp cut-off); inconclusive means no clear call, values can overlap the other calls; inactive means mostly above about 0.92. The list shows a part of the results.

Assay: chemical genetic growth profiling, strain panel (AID 1159580);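 further: tested at 20 µM; growth read once vehicle control cultures reached saturation at 30 °C; 1 = growth at the plate median or of vehicle wells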
Conditions: growth OD

Measured: normalized growth

Cc1cc(CC(=O)O)n(C)c1C(=O)c1ccc(Cl)cc1
active: S. cerevisiae deletion strains, locus YNL307C, strain MCK1, stronger effect = lower value 0.901
inactive: S. cerevisiae deletion strains, locus YJR075W, strain HOC1, stronger effect = lower value 1 | S. cerevisiae deletion strains, locus YKL009W, strain mrt4, stronger effect = lower value 0.962 | S. cerevisiae deletion strains, locus YKL068W, stronger effect = lower value 1 | S. cerevisiae deletion strains, locus YKL085W, strain MDH1 (second series), stronger effect = lower value 0.994 | S. cerevisiae deletion strains, locus YKL085W, strain MDH1, stronger effect = lower value 0.994 | S. cerevisiae deletion strains, locus YKL160W, strain elf1, stronger effect = lower value 1.05 | S. cerevisiae deletion strains, locus YKL190W, strain CNB1, stronger effect = lower value 1.01 | S. cerevisiae deletion strains, locus YKR001C, strain vps1, stronger effect = lower value 1.03 | S. cerevisiae deletion strains, locus YKR026C, strain gcn3, stronger effect = lower value 1.03 | S. cerevisiae deletion strains, locus YKR091W, strain srl3, stronger effect = lower value 1.02 | S. cerevisiae deletion strains, locus YLL001W, strain dnm1, stronger effect = lower value 1 | S. cerevisiae deletion strains, locus YLL026W, stronger effect = lower value 1.05 | S. cerevisiae deletion strains, locus YLL041C, strain sdh2, stronger effect = lower value 1.02 | S. cerevisiae deletion strains, locus YLR027C, strain aat2, stronger effect = lower value 1.03 | S. cerevisiae deletion strains, locus YLR039C, strain RIC1, stronger effect = lower value 1 | S. cerevisiae deletion strains, locus YLR058C, strain SHM2, stronger effect = lower value 0.996 | S. cerevisiae deletion strains, locus YLR102C, strain apc9, stronger effect = lower value 1.01 | S. cerevisiae deletion strains, locus YLR113W, strain HOG1, stronger effect = lower value 1.01 | S. cerevisiae deletion strains, locus YLR221C, strain rsa3, stronger effect = lower value 1.01 | S. cerevisiae deletion strains, locus YLR258W, strain gsy2, stronger effect = lower value 1.04 | S. cerevisiae deletion strains, locus YLR262C, strain YPT6 (second series), stronger effect = lower value 1.01 | S. cerevisiae deletion strains, locus YLR262C, strain YPT6, stronger effect = lower value 1.01 | S. cerevisiae deletion strains, locus YLR268W, strain sec22, stronger effect = lower value 0.997 | S. cerevisiae deletion strains, locus YLR320W, strain mms22, stronger effect = lower value 0.994 | S. cerevisiae deletion strains, locus YLR330W, strain CHS5, stronger effect = lower value 0.992 | S. cerevisiae deletion strains, locus YLR342W, strain FKS1 (second series), stronger effect = lower value 0.937 | S. cerevisiae deletion strains, locus YLR342W, strain FKS1, stronger effect = lower value 1.01 | S. cerevisiae deletion strains, locus YLR357W, strain rsc2, stronger effect = lower value 0.995 | S. cerevisiae deletion strains, locus YLR370C, strain arc18, stronger effect = lower value 1.04 | S. cerevisiae deletion strains, locus YLR371W, strain rom2, stronger effect = lower value 1.02 | S. cerevisiae deletion strains, locus YLR384C, strain iki3, stronger effect = lower value 1.04 | S. cerevisiae deletion strains, locus YLR418C, strain cdc73, stronger effect = lower value 0.99 | S. cerevisiae deletion strains, locus YML016C, strain PPZ1, stronger effect = lower value 0.994 | S. cerevisiae deletion strains, locus YML032C, strain rad52, stronger effect = lower value 1.02 | S. cerevisiae deletion strains, locus YML120C, strain ndi1, stronger effect = lower value 1.02 | S. cerevisiae deletion strains, locus YML124C, strain tub3, stronger effect = lower value 1.01 | S. cerevisiae deletion strains, locus YMR058W, strain fet3, stronger effect = lower value 1.03 | S. cerevisiae deletion strains, locus YMR078C, strain ctf18, stronger effect = lower value 1.01 | S. cerevisiae deletion strains, locus YMR125W, strain sto1, stronger effect = lower value 1.03 | S. cerevisiae deletion strains, locus YMR129W, stronger effect = lower value 1.02 | S. cerevisiae deletion strains, locus YMR205C, strain PFK2, stronger effect = lower value 1.02 | S. cerevisiae deletion strains, locus YMR223W, strain ubp8, stronger effect = lower value 0.994 | S. cerevisiae deletion strains, locus YMR231W, strain pep5, stronger effect = lower value 1.03 | S. cerevisiae deletion strains, locus YMR263W, strain SAP30, stronger effect = lower value 0.993 | S. cerevisiae deletion strains, locus YMR307W, strain GAS1, stronger effect = lower value 0.947 | S. cerevisiae deletion strains, locus YNL067W, strain RPL9B, stronger effect = lower value 0.997 | S. cerevisiae deletion strains, locus YNL071W, strain lat1, stronger effect = lower value 1.02 | S. cerevisiae deletion strains, locus YNL128W, strain TEP1, stronger effect = lower value 1.01 | S. cerevisiae deletion strains, locus YNL153C, strain GIM3, stronger effect = lower value 0.991 | S. cerevisiae deletion strains, locus YNL183C, strain NPR1, stronger effect = lower value 0.963 | S. cerevisiae deletion strains, locus YNL209W, strain ssb2, stronger effect = lower value 1.05 | S. cerevisiae deletion strains, locus YNL233W, strain BNI4, stronger effect = lower value 0.993 | S. cerevisiae deletion strains, locus YNL248C, strain rpa49, stronger effect = lower value 1.02 | S. cerevisiae deletion strains, locus YNL250W, strain rad50, stronger effect = lower value 1.01 | S. cerevisiae deletion strains, locus YNL271C, strain bni1, stronger effect = lower value 1.01 | S. cerevisiae deletion strains, locus YNL298W, strain CLA4, stronger effect = lower value 0.998 | S. cerevisiae deletion strains, locus YNL322C, strain KRE1 (second series), stronger effect = lower value 1.02 | S. cerevisiae deletion strains, locus YNL322C, strain KRE1, stronger effect = lower value 1.01 | S. cerevisiae deletion strains, locus YNR049C, strain mso1, stronger effect = lower value 1.02 | S. cerevisiae deletion strains, locus YNR052C, strain pop2, stronger effect = lower value 1.01 | S. cerevisiae deletion strains, locus YOL006C, strain TOP1, stronger effect = lower value 0.895 | S. cerevisiae deletion strains, locus YOL012C, strain htz1 1.55 | S. cerevisiae deletion strains, locus YOL147C, strain pex11, stronger effect = lower value 1.02 | S. cerevisiae deletion strains, locus YOR001W, strain rrp6, stronger effect = lower value 1.01 | S. cerevisiae deletion strains, locus YOR061W, strain CKA2, stronger effect = lower value 1.01 | S. cerevisiae deletion strains, locus YOR069W, strain VPS5, stronger effect = lower value 1 | S. cerevisiae deletion strains, locus YOR070C, strain gyp1, stronger effect = lower value 1.02 | S. cerevisiae deletion strains, locus YOR080W, strain dia2, stronger effect = lower value 1.03 | S. cerevisiae deletion strains, locus YOR083W, strain WHI5, stronger effect = lower value 1.04 | S. cerevisiae deletion strains, locus YOR106W, strain vam3, stronger effect = lower value 1.05 | S. cerevisiae deletion strains, locus YOR136W, strain idh2, stronger effect = lower value 1.02 | S. cerevisiae deletion strains, locus YOR144C, strain elg1, stronger effect = lower value 1.01 | S. cerevisiae deletion strains, locus YOR184W, strain ser1, stronger effect = lower value 0.983 | S. cerevisiae deletion strains, locus YOR231W, strain MKK1, stronger effect = lower value 1.01 | S. cerevisiae deletion strains, locus YOR265W, strain rbl2, stronger effect = lower value 1.05 | S. cerevisiae deletion strains, locus YOR270C, strain vph1, stronger effect = lower value 1.05 | S. cerevisiae deletion strains, locus YOR290C, strain snf2, stronger effect = lower value 1.06 | S. cerevisiae deletion strains, locus YOR316C, strain cot1, stronger effect = lower value 1.01 | S. cerevisiae deletion strains, locus YPL051W, strain arl3, stronger effect = lower value 1.04 | S. cerevisiae deletion strains, locus YPL055C, strain LGE1, stronger effect = lower value 1 | S. cerevisiae deletion strains, locus YPL078C, strain atp4, stronger effect = lower value 1.04 | S. cerevisiae deletion strains, locus YPL106C, strain sse1, stronger effect = lower value 1.04 | S. cerevisiae deletion strains, locus YPL240C, strain hsp82, stronger effect = lower value 1.03 | S. cerevisiae deletion strains, locus YPL241C, strain CIN2, stronger effect = lower value 0.996 | S. cerevisiae deletion strains, locus YPL256C, strain CLN2, stronger effect = lower value 1.02 | S. cerevisiae deletion strains, locus YPR119W, strain clb2, stronger effect = lower value 1.01 | S. cerevisiae deletion strains, locus YPR141C, strain kar3, stronger effect = lower value 1.01 | S. cerevisiae deletion strains, locus YPR163C, strain tif3, stronger effect = lower value 1.01 | S. cerevisiae deletion strains, locus YPR167C, strain met16, stronger effect = lower value 1 | S. cerevisiae deletion strains, strain wtn01, stronger effect = lower value 1.01 | S. cerevisiae strains, strain wild type, stronger effect = lower value 1.01
